Assay results as given in PubChem BioAssay (NCATS).
Active and inactive are the calls of the source. Calls follow the shape of the dose curve; as a rule, active = well fitted curve in the direction sought with a large enough effect; inactive = no such curve, though single readings can be large or run the other way.

Experiment: qHTS for small molecule inhibitors of Yes1 kinase: Counter Assay (AID 686950);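 also: no kinase present so only ADP-Glo detection of a fixed ADP amount is tested; luminescence from ADP-Glo reporting ADP in a fixed ATP and ADP mixture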
Conditions: series mostly up to 76.9 µM
Summary of the method: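 Enzyme-free ADP-Glo interference check: compounds were preincubated 20 min in buffer, then an ATP/ADP mix (0.08 mM ATP, 0.02 mM ADP final) was added for 60 min at room temperature before two-step ADP-Glo luminescence detection.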

SMILES | outcome
C=CC(=O)N1CCC[C@@H](n2nc(-c3ccc(Oc4ccccc4)cc3)c3c(N)ncnc32)C1 | inactive
Nc1nc(Nc2ccc(S(N)(=O)=O)cc2)nn1C(=O)c1c(F)cccc1F | inactive
C=CC(=O)Nc1cc2c(Nc3ccc(F)c(Cl)c3)ncnc2cc1OCCCN1CCOCC1 | inactive
CC[C@@H]1C(=O)N(C)c2cnc(Nc3ccc(C(=O)NC4CCN(C)CC4)cc3OC)nc2N1C1CCCC1 | inactive
Cc1nc2cnc3ccc(C#Cc4cccnc4)cc3c2n1-c1ccc(C(C)(C)C#N)cc1 | inactive
O=C(O)[C@H](Cc1c[nH]c2ccccc12)N1C(=O)c2ccccc2C1=O | inactive
Cc1ccc(C(N)=O)cc1Nc1nccc(-c2cn(C(C)C)c3cnccc23)n1 | inactive
CNC(=O)c1cc(Oc2ccc(NC(=O)Nc3cc(C(C)(C)C)nn3-c3ccc4ncccc4c3)c(F)c2)ccn1 | inactive
Cc1ccc(C(=O)Nc2ccc(CN3CCN(C)CC3)c(C(F)(F)F)c2)cc1C#Cc1cnc2cccnn12 | inactive
CC[C@H](CO)Nc1nc(NCc2ccccc2)c2ncn(C(C)C)c2n1 | inactive
COc1cc2c(Oc3ccc(-c4cnc(Nc5ccc(F)cc5)n(C)c4=O)cc3F)ccnc2cc1OCCCN1CCOCC1 | inactive
CC(C)(C)c1cnc(CSc2cnc(NC(=O)C3CCNCC3)s2)o1 | inactive
CN(C)CC=CC(=O)Nc1cc2c(Nc3ccc(F)c(Cl)c3)ncnc2cc1O[C@H]1CCOC1 | inactive
O=C(C=Cc1cccnc1)NCCCCC1CCN(C(=O)c2ccccc2)CC1 | inactive
COc1cc2c(Oc3ccc(NC(=O)C4(C(=O)Nc5ccc(F)cc5)CC4)cc3F)ccnc2cc1OCCCN1CCOCC1 | inactive
